Screening data: PubChem BioAssay, several laboratories
GSIS activator: GLuc luminescence reporter in INS-1E cells, primary screen for activators of glucose-dependent secretion of insulin. INS-1E GLuc reporter insulin secretion, 2-3 h. activation, % at 16.6 µM. 0.61% of 370,000 active;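 active = lowest replicate activation of at least 40%, so every replicate reaches that level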
dFosB act: mouse delta FosB homodimer activation; P13346; purified delta FosB, TAMRA-CDK5 oligo fluorescence polarization; percent of positive-control signal above neutral wells; activation, % at 25 µM; 0.99% of 340,000 active; AID 493131;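 active = mean activation above about 17%, with every replicate also reaching it, limit read from the data, passing the limit was not always enough; inconclusive = only one of the two conditions met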
Target sequence (P13346 whole entry, looked up): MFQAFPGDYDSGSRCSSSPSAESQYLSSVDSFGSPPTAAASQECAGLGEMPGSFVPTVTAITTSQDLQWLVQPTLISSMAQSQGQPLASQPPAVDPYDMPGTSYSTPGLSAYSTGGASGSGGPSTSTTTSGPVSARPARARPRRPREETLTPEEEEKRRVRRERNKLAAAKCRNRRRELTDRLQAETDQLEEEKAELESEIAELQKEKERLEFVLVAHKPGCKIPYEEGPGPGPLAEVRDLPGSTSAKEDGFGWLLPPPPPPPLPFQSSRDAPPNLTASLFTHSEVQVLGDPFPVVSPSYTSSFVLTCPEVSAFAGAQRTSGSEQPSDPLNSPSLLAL
A1 inh: inhibitors of the anti-apoptotic protein A1, read as caspase activation; MEF A1-2A-BIM cells, Caspase-Glo 3/7 luminescence, 3 h; percent of clofoctol response, vehicle zero; caspase activation, % (no concentration beside the values); 0.066% of 330,000 active; AID 2462;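 active = over half of replicate activation scores above 10%, or exactly half above 10 with the replicate mean above 10; inconclusive = replicate mean below 10 yet half the replicates above 10; inactive = over half of replicates below 10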
Neddylation inh: blocks human cullin neddylation; P61081+Q13564; AID 651699; 0.58% of 360,000 active; inhibition, % at 25 µM; TR-FRET cullin neddylation, biochemical; in the data active = inhibition above about 36%
Vif imaging: inhibitors of HIV Vif; HEK293T cells, Vif self-association by quenched fluorescence, imaging, 24 h; inhibition, % at 7.49 µM; 0.35% of 340,000 active; AID 602346; in the data active = inhibition above about 50%, passing the limit was not always enough; inconclusive = no clear call, values can overlap the other calls; inactive = below about 31%
Large screens that a line does not name were inactive. Shown are actives, neighbours in structure and some others; about 1.9% of the full set was active somewhere.

O=C(CSc1nnc2ccccn12)NC(=O)c1ccccc1Cl	none
O=S(=O)(Nc1ccc(-c2ccc3nncn3n2)cc1)c1ccccc1Cl	GSIS activator 40
O=C(c1cccc(F)c1)N1CC[C@@H]2[C@H]1c1cc(-c3ccc(F)cc3)ccc1N[C@@H]2CO	none (no result: dFosB act, A1 inh, Neddylation inh, Vif imaging)
O=C(O)c1ccc(-c2nc(-c3cccc(C(F)(F)F)c3)cs2)cc1	Vif imaging 59 (no result: A1 inh)
CCN(Cc1ccccc1)S(=O)(=O)c1ccccc1Br	GSIS activator 41.4 (no result: A1 inh)
CCOc1ccc(C(=O)Nc2ccc(N3CCCC3)cc2)cc1	dFosB act 22.0 (no result: GSIS activator)
O=C(N/N=C/c1cc([N+](=O)[O-])ccc1O)NC12CC3CC(CC(C3)C1)C2	none (no result: GSIS activator)
Cc1ccc(C(=O)COC(=O)c2cc(=O)[nH]c3ccccc23)cc1C	Vif imaging 65.5
CCOc1ccc(-c2nnn(CC(=O)NCc3ccc4c(c3)OCO4)n2)cc1	none (no result: GSIS activator)
COc1ccc2c3c(n(C)c2c1)[C@@H](CO)N(C(C)=O)CC31CN(Cc2ccccc2OC)C1	none (no result: dFosB act, A1 inh, Neddylation inh, Vif imaging)
O=C(O)c1cccc(N2CCCC2=O)c1	none (no result: GSIS activator)
Cc1cc2cc(C#N)c(SCC(=O)Nc3nonc3C)nc2cc1C	Vif imaging 78.9
COc1ccc(OCCN2CCC(C(=O)NC(c3ccccn3)c3ccccc3OC)CC2)cc1 (stereo unspecified)	Vif imaging 51 (no result: dFosB act, A1 inh)
O=C(Nc1cccc(-c2cn3ccccc3n2)c1)c1cnccn1	none (no result: GSIS activator, Vif imaging)
O=C(CCN1C(=O)/C(=C/c2ccc(Cl)cc2)SC1=S)NC1C=CS(=O)(=O)C1 (stereo unspecified)	none
COC(=O)C(C)N(c1ccc(C)cc1)S(=O)(=O)c1c(C)[nH]c(=O)[nH]c1=O (stereo unspecified)	none
Cc1ccc(NCc2cccc(B(O)O)c2)cc1	GSIS activator 43 (no result: A1 inh)
O=C(N1CCOCC1)N1CCN(c2ccccn2)CC1	GSIS activator 46
CO[C@@H]1CN(C)C(=O)c2ccc(NC(=O)C3CCCC3)cc2OC[C@H](C)N(C)C[C@H]1C	none (no result: dFosB act, A1 inh, Neddylation inh, Vif imaging)
Cc1ccc(NC(=O)/C=C/c2ccco2)nc1	Vif imaging 51.4
NC(=O)c1nsc(C(=O)N(c2cccc(F)c2)C(C(=O)NC2CCCC2)c2ccc(O)cc2)c1N (stereo unspecified)	dFosB act inconclusive, Vif imaging 90.9
Cc1ccc2c(COC(=O)c3ccccc3OC(F)F)cc(=O)oc2c1	Vif imaging 52.4
C[C@@H]1CN([C@H](C)CO)C(=O)c2cc(C3=CCCC3)cnc2O[C@H]1CN(C)Cc1ccccc1C(=O)O	none (no result: dFosB act, A1 inh, Neddylation inh, Vif imaging)
COCC(=O)N1C[C@H]2[C@@H](c3ccccc31)[C@@H](CO)N2C(=O)C1CCOCC1	none (no result: dFosB act, A1 inh, Neddylation inh, Vif imaging)
Cc1cccc(C)c1-n1nnnc1SCc1nc(N)nc(N(C)C)n1	Vif imaging 129 (no result: dFosB act, A1 inh)
COc1ccc(CCN2C(=O)CC(Cc3ccc(Br)cc3)C2=O)cc1OC (stereo unspecified)	none
F[B-](F)(F)COc1ccccc1	GSIS activator 88 (no result: A1 inh)
Oc1ccc(Nc2nc(-c3ccc4ccccc4c3)cs2)cc1	none
CC(C)(C)NC(=O)C(c1ccncc1)n1c(=O)c(-c2ccccc2)nc2ccccc21 (stereo unspecified)	Neddylation inh 50 (not shown: dFosB act, A1 inh, Vif imaging)
C[C@H](CO)N1C[C@H](C)[C@H](CN(C)S(=O)(=O)c2ccccc2F)Oc2ncc(C#Cc3ccccc3F)cc2C1=O	none (no result: dFosB act, A1 inh, Neddylation inh, Vif imaging)
O=C(COc1ccc2c3c(c(=O)oc2c1)CCCC3)N[C@@H](Cc1ccccc1)C(=O)O	Neddylation inh 45
Cc1cc(=O)oc2cc(OCC(=O)NC3CCN(Cc4ccccc4)CC3)ccc12	none
COc1cc2sc3ccc(C#Cc4ccc(N)cc4)cc3c(=O)c2cc1OC	GSIS activator 58
CN(C)CCCNC(=O)C[C@@H]1CC[C@H]2[C@@H](COc3ccc(NC(=O)C4CCC4)cc3C(=O)N2C)O1	none (no result: dFosB act, A1 inh, Neddylation inh, Vif imaging)
COc1cc(OC)c2ccc(=O)oc2c1C(CCN1CCCC(C)C1)c1ccc(N(C)C)cc1 (stereo unspecified)	none
NC(=O)c1ccccc1OCC(=O)O	none (no result: GSIS activator)
C[C@H]1CN([C@@H](C)CO)C(=O)CCCn2nncc2CO[C@H]1CN(C)C(=O)Nc1ccc(F)cc1	none (no result: dFosB act, A1 inh, Neddylation inh, Vif imaging)
CN(C)c1ccc(/C=C2\Oc3ccc(C#Cc4cccc(N)c4)cc3C2=O)cc1	Vif imaging 62.6 (not shown: GSIS activator, Neddylation inh)
CCCNC(=O)N1[C@@H](CO)[C@H](c2ccccc2)C12CN(C(=O)c1cccnc1)C2	none (no result: dFosB act, A1 inh, Neddylation inh, Vif imaging)
